# Results filed as inconclusive are left out. Activity calls are given as the source filed them. The calls were made as follows, unless noted: active = hit-call score of the fitted dose curve at least 0.9, where 1 is the maximum; inactive = score below 0.9.
# How the values were obtained:
# [1] = molecular target: Paired box protein Pax-6 (Homo sapiens) (UniProt P26367); experiment: ATG_Pax6_CIS: Attagene CIS-FACTORIAL HepG2 Assay for human Paired Box 6 (PAX6) (AID 2282956); details: HepG2 CIS-FACTORIAL PAX6 reporter transcription, RNA readout; actives raise or lower the signal
# Paired box protein Pax-6 (Homo sapiens), sequence (P26367 whole entry, looked up): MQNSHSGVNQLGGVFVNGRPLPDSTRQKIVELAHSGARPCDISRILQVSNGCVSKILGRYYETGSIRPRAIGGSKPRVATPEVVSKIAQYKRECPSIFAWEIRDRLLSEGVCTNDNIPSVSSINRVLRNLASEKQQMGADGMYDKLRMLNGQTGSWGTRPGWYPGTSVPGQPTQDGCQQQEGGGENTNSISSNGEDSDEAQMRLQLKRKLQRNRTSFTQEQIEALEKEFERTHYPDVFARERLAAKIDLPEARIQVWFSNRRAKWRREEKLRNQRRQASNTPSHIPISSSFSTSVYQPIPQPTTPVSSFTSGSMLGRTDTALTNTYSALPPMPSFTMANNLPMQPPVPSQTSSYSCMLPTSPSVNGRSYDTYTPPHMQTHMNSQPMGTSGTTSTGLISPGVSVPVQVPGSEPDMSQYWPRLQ
# In short: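 Read-out is reporter transcript level, measured by RT-PCR with fluorescent primer extension and capillary electrophoresis after 24 h dosing of transfected HepG2 cells. Activity in either direction fitted relative to DMSO control.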
# [2] = ATG_Sox_CIS: Attagene CIS-FACTORIAL HepG2 Assay for human SRY-box transcription factor (SOX) (AID 2282960); details: HepG2 Attagene cis-factorial SOX reporter, mRNA; actives raise or lower the signal
# In short: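 After 24 h of chemical treatment, transfected HepG2 reporter cells are lysed for total RNA. Transcript levels come from RT-PCR with labelled primer extension and capillary electrophoresis, analysed bidirectionally versus DMSO.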
# [3] = molecular target: Transcription factor Sp1 (Homo sapiens) (UniProt P08047); experiment: ATG_Sp1_CIS: Attagene CIS-FACTORIAL HepG2 Assay for human Specificity Protein 1 (Sp1) (AID 2282961); details: HepG2 Sp1 cis-reporter transcription, actives raise or lower the signal
# Transcription factor Sp1 (Homo sapiens), sequence (P08047 whole entry, looked up): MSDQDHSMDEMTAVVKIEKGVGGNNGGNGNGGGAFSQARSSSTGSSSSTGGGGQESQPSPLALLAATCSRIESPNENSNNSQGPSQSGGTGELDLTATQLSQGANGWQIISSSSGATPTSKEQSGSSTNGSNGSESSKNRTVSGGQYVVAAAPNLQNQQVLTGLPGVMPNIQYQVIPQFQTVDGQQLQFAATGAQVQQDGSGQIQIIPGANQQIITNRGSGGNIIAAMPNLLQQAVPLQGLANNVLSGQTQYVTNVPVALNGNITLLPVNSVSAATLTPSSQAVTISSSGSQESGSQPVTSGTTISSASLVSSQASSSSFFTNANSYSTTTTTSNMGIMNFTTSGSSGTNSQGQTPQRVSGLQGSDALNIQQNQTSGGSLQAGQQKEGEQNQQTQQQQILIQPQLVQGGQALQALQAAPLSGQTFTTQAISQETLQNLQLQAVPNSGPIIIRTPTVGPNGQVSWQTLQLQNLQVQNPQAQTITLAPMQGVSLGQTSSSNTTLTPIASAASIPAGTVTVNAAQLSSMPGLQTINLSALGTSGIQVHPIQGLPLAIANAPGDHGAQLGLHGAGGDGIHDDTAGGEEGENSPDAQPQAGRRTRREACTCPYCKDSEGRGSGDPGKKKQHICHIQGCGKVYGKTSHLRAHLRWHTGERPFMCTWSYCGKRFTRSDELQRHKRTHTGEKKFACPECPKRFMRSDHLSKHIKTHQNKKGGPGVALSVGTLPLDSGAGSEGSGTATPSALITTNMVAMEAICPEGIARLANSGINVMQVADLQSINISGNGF
# In short: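 Sp1-driven reporter mRNA, read as capillary electrophoresis fluorescence after RT-PCR, in transiently transfected HepG2 cells dosed for 24 h; signal change in either direction relative to DMSO.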
# [4] = ATG_SREBP_CIS: Attagene CIS-FACTORIAL HepG2 Assay for human Sterol Regulatory Element Binding (SREBP) (AID 2282962); details: HepG2 Attagene cis-factorial SREBP reporter, mRNA; actives raise or lower the signal
# In short: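 Endogenous SREBP activity read as cis-element-driven reporter transcript in transiently transfected HepG2, 24 h post-dosing; quantified via RT-PCR plus capillary electrophoresis of fluorescent fragments. Gain or loss of signal fitted relative to DMSO baseline.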
# [5] = molecular target: Signal transducer and activator of transcription 3 (Homo sapiens) (UniProt P40763); experiment: ATG_STAT3_CIS: Attagene CIS-FACTORIAL HepG2 Assay for human Signal Transducer and Activator of Transcription 3 (STAT3) (AID 2282963); details: HepG2, Attagene cis-factorial STAT3 reporter transcription; actives raise or lower the signal
# Signal transducer and activator of transcription 3 (Homo sapiens), sequence (P40763 whole entry, looked up): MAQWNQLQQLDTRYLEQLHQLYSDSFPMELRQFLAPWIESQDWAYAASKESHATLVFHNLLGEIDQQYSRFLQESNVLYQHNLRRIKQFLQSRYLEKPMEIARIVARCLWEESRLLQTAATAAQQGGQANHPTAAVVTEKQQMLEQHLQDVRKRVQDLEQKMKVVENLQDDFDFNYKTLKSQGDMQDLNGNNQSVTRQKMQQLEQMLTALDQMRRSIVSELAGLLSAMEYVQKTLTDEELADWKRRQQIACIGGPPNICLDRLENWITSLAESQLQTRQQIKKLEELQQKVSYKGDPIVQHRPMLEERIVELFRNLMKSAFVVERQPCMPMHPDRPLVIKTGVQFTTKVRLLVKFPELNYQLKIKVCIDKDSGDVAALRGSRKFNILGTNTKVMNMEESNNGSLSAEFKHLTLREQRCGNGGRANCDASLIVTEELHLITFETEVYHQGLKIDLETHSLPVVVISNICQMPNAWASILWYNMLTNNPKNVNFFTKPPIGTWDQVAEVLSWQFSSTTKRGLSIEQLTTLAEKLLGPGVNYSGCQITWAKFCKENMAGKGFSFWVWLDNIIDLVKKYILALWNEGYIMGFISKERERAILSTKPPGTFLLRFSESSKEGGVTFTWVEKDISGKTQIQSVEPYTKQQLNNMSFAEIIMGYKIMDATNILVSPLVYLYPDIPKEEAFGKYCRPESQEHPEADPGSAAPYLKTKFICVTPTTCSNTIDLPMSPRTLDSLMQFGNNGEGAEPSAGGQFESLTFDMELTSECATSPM
# In short: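 Cis-factorial format: endogenous transcription factors in HepG2 drive transfected reporter units. After 24 h treatment, reporter RNA was reverse-transcribed, amplified, FAM-labelled and HpaI-digested before CE analysis; activity scored in both directions against DMSO.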
# [6] = ATG_TA_CIS: Attagene CIS-FACTORIAL HepG2 Assay for human TA Basal Promoter (AID 2282964); details: HepG2 Attagene CIS-factorial TA basal promoter reporter; actives raise or lower the signal
# In short: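 HepG2 cells transiently transfected with multiplexed cis-promoter reporter units, dosed 24 h. Reporter mRNA measured by RT-PCR, 6-FAM labelling, HpaI digestion and capillary electrophoresis; bidirectional fit versus DMSO baseline, serving as background control.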
# [7] = ATG_TCF_b_cat_CIS: Attagene CIS-FACTORIAL HepG2 Assay for human T-Cell-Factor with beta-catenin (TCF/b-cat) (AID 2282965); details: HepG2 TCF/beta-catenin cis-reporter transcription, actives raise or lower the signal
# In short: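 Measured: reporter mRNA in HepG2 transiently transfected with cis-promoter reporter units, 24 h after chemical addition. Fitting was bidirectional, DMSO as negative control.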
# [8] = ATG_TAL_CIS: Attagene CIS-FACTORIAL HepG2 Assay for human TAL Basal Promoter (AID 2282966); details: HepG2 Attagene cis-factorial TAL promoter reporter; actives raise or lower the signal;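 also: background control endpoint measuring basal TAL promoter reporter mRNA not a specific factor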
# In short: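 After 24 hours of chemical exposure, transfected HepG2 cells yielded RNA that was converted to 6-FAM-labelled, HpaI-digested reporter fragments for capillary electrophoresis. Values derive from bidirectional fitting against DMSO controls.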
# [9] = ATG_TGFb_CIS: Attagene CIS-FACTORIAL HepG2 Assay for human Transforming Growth Factor (TGF) (AID 2282967); details: HepG2 Attagene CIS TGFb reporter, mRNA transcription; actives raise or lower the signal
# In short: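 HepG2 cells transiently transfected with cis-promoter-driven multiplexed reporter units; 24 h compound exposure. Reporter mRNA measured by RT-PCR, 6-FAM labeling, HpaI digestion and capillary electrophoresis; bidirectional fit versus DMSO baseline.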
# [10] = ATG_VDRE_CIS: Attagene CIS-FACTORIAL HepG2 Assay for human Vitamin D Receptor Element (VDRE) (AID 2282968); details: HepG2 VDRE cis-reporter transcription, actives raise or lower the signal
# In short: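 Measures endogenous factor activity through cis-element-driven reporter transcripts in transiently transfected HepG2. Cells are treated 24 h; reporter mRNA is quantified by RT-PCR and capillary electrophoresis; fitting is bidirectional.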
# [11] = ATG_PPRE_CIS: Attagene CIS-FACTORIAL HepG2 Assay for human Peroxisome Proliferator-activated Response Element (PPRE) (AID 2282958); details: HepG2 PPRE cis-element reporter, Attagene transcription factor profiling; actives raise or lower the signal
# In short: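 Multiplexed reporter transcription units under cis-regulatory promoters were transfected into HepG2 cells to capture endogenous factor activity. A 24 h incubation preceded RNA isolation and fluorescent RT-PCR fragment analysis.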
# [12] = molecular target: X-box-binding protein 1 (Homo sapiens) (UniProt P17861); experiment: ATG_Xbp1_CIS: Attagene CIS-FACTORIAL HepG2 Assay for human X-box Binding Protein 1 (XBP1) (AID 2282972); details: HepG2 XBP1 cis-element reporter, Attagene multiplex; actives raise or lower the signal
# X-box-binding protein 1 (Homo sapiens), sequence (P17861 whole entry, looked up): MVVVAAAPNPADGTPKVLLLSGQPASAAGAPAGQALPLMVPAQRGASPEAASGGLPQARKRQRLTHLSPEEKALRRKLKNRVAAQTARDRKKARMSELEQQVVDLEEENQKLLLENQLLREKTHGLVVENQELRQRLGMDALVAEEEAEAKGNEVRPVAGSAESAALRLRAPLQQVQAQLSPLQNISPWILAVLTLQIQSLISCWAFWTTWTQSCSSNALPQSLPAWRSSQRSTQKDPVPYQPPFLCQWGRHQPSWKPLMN
# In short: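 Reporter transcripts were quantified by RT-PCR with fluorescent primer extension and capillary electrophoresis after 24 h chemical exposure. Cells: transiently transfected HepG2 carrying cis-regulated reporter constructs; data fitted bidirectionally relative to DMSO.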
# [13] = ATG_RORE_CIS: Attagene CIS-FACTORIAL HepG2 Assay for human RAR-related Orphan Receptor Element (RORE) (AID 2282959); details: HepG2 Attagene cis-factorial RORE reporter, mRNA; actives raise or lower the signal
# In short: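 Fluorescence intensity of reporter-specific cDNA fragments, separated by capillary electrophoresis, gives the signal. Source: HepG2 liver cells transiently transfected with cis-element reporters and exposed 24 h; DMSO-normalized bidirectional fit.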
# [14] = ATG_M_19_TRANS: Attagene TRANS-FACTORIAL HepG2 Assay for M19 Transcription Factor (Internal Marker) (AID 2282974; active = hit-call score of the fitted dose curve at least 0.9, where 1 is the maximum); details: HepG2 Attagene TRANS-FACTORIAL M19 internal marker reporter
# In short: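 Measured here: internal-marker reporter transcript from HepG2 cells transfected with MRTUs, harvested at 24 h. cDNA PCR products were 6-FAM labelled by primer extension, cut with HpaI for 2 h at 37 C, and resolved by CE.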
# [15] = molecular target: Steroid hormone receptor ERR1 (Homo sapiens) (UniProt P11474); experiment: ATG_ERRa_TRANS: Attagene TRANS-FACTORIAL HepG2 Assay for human Estrogen-Related Receptor alpha (ERRa) (AID 2282971; active = hit-call score of the fitted dose curve at least 0.9, where 1 is the maximum); details: HepG2 Attagene TRANS reporter, ERRa transactivation
# Steroid hormone receptor ERR1 (Homo sapiens), sequence (P11474 whole entry, looked up, the tested form may be a part): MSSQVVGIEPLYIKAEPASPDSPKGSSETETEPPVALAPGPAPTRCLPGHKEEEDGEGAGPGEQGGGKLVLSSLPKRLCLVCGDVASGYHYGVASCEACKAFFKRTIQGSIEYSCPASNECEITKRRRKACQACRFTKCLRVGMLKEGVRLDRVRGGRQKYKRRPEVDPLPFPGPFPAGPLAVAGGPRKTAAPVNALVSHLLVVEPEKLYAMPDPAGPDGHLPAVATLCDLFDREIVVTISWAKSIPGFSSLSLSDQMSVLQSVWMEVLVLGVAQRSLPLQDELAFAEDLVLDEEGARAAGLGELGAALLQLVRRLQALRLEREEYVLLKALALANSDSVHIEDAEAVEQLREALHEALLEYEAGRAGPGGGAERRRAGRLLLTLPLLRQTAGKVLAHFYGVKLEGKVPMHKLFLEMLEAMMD
# In short: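 Reporter transcript induction was quantified by RT-PCR and capillary electrophoresis of FAM-labelled, HpaI-cut products after 24 h treatment of HepG2 cells carrying transiently transfected GAL4-UAS reporter units and an exogenous ERRa-Gal4 fusion; activity scored as increase over DMSO.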
# [16] = ATG_GAL4_TRANS: Attagene TRANS-FACTORIAL HepG2 Assay for GAL4 (Internal Marker) (AID 2282976; active = hit-call score of the fitted dose curve at least 0.9, where 1 is the maximum); details: HepG2 Attagene TRANS GAL4 internal marker reporter
# In short: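 First, HepG2 cells were transfected with reporter units under GAL4-UAS control. Next, they were treated with chemical for 24 h. Finally, RNA was reverse-transcribed, PCR-amplified, FAM-labelled and resolved by capillary electrophoresis, with induction scored against DMSO.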
# [17] = molecular target: Nuclear receptor subfamily 1 group I member 3 (Homo sapiens) (UniProt Q14994); experiment: ATG_CAR_TRANS: Attagene TRANS-FACTORIAL HepG2 Assay for human Constitutive Androstane Receptor (CAR) (AID 2282969; active = hit-call score of the fitted dose curve at least 0.9, where 1 is the maximum;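 also: activators raise reporter mRNA above DMSO so AC50 marks induction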); details: HepG2 Attagene TRANS-FACTORIAL CAR reporter
# Nuclear receptor subfamily 1 group I member 3 (Homo sapiens), sequence (Q14994 whole entry, looked up, the tested form may be a part): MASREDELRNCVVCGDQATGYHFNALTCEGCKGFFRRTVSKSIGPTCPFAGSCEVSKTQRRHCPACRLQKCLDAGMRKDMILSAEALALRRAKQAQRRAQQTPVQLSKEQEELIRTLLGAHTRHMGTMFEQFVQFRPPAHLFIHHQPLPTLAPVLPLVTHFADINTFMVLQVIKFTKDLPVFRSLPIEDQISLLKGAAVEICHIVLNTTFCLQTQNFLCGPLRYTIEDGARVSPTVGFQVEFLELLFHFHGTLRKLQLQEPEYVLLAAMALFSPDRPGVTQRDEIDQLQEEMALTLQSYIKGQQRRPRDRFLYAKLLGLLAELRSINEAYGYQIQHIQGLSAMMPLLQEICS
# In short: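 Signal is reporter mRNA induction relative to DMSO, measured 24 h after dosing by RT-PCR with fluorescent primer extension and capillary electrophoresis. Human HepG2 liver cells carried transiently transfected chimeric NR-Gal4/GAL4-UAS reporter constructs.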
# [18] = molecular target: Androgen receptor (Homo sapiens) (UniProt P10275); experiment: ATG_AR_TRANS: Attagene TRANS-FACTORIAL HepG2 Assay for human Androgen Receptor (AR) (AID 2282973; active = hit-call score of the fitted dose curve at least 0.9, where 1 is the maximum); details: HepG2 Attagene TRANS-FACTORIAL AR reporter transcription
# Androgen receptor (Homo sapiens), sequence (P10275 whole entry, looked up, the tested form may be a part): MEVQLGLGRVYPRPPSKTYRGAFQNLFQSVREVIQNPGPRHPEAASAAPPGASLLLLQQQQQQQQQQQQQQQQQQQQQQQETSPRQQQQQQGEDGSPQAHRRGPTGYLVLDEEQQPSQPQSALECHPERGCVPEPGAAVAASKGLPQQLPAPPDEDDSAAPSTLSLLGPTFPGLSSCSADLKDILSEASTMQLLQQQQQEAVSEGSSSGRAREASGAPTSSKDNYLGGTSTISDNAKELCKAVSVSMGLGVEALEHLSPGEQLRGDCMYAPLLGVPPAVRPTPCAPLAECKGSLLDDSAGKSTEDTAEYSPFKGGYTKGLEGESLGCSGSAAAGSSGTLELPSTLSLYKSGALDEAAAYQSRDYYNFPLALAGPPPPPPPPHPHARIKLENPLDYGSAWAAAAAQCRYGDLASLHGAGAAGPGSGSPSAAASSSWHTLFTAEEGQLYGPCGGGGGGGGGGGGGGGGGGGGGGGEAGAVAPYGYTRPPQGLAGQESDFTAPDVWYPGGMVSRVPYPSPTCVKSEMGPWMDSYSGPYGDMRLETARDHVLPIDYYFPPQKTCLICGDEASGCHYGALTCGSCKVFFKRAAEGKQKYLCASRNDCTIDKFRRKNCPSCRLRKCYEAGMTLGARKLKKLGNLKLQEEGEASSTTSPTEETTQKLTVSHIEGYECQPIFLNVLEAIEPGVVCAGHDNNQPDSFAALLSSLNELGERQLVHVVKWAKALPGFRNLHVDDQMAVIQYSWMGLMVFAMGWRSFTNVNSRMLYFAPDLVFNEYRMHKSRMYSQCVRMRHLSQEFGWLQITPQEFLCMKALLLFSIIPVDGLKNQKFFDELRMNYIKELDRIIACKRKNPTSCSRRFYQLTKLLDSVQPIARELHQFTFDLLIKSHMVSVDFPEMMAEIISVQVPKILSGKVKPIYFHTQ
# In short: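 Steps: transfect HepG2 with multiple GAL4-UAS reporter transcription units (TRANS format, exogenous NR-Gal4 protein); dose 24 h; isolate RNA, reverse-transcribe, PCR-amplify, FAM-label, HpaI-digest; resolve by capillary electrophoresis. Positive direction vs DMSO.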
smiles,measurement,setting,value
Cc1ccc(N=C=O)cc1N=C=O,outcome,[1],inactive
same,outcome,[2],inactive
same,outcome,[3],inactive
same,outcome,[4],inactive
same,outcome,[5],inactive
same,outcome,[6],inactive
same,outcome,[7],inactive
same,outcome,[8],inactive
same,outcome,[9],inactive
same,outcome,[10],inactive
CCN(CC)N=O,outcome,[1],inactive
same,outcome,[11],inactive
same,outcome,[2],inactive
same,outcome,[3],inactive
same,outcome,[4],inactive
same,outcome,[5],inactive
same,outcome,[6],inactive
same,outcome,[7],inactive
same,outcome,[8],inactive
same,outcome,[9],inactive
same,outcome,[10],inactive
same,outcome,[12],inactive
Oc1ccc2ccc3cccc4ccc1c2c34,outcome,[1],inactive
same,outcome,[13],inactive
same,outcome,[2],inactive
same,outcome,[4],inactive
same,outcome,[5],inactive
same,outcome,[6],inactive
same,outcome,[7],inactive
same,outcome,[8],inactive
same,outcome,[9],inactive
same,outcome,[10],inactive
same,outcome,[12],inactive
same,outcome,[14],inactive
c1ccc(NNc2ccccc2)cc1,outcome,[1],inactive
same,outcome,[13],inactive
same,outcome,[2],inactive
same,outcome,[4],inactive
same,outcome,[5],inactive
same,outcome,[6],inactive
same,outcome,[7],inactive
same,outcome,[8],inactive
same,outcome,[9],inactive
same,outcome,[10],inactive
same,outcome,[14],inactive
Clc1ccc(C(c2ccc(Cl)cc2)C(Cl)(Cl)Cl)cc1,outcome,[1],inactive
same,outcome,[11],inactive
same,outcome,[2],inactive
same,AC50,[3],100 µM (active)
same,outcome,[4],inactive
same,outcome,[5],inactive
same,outcome,[6],inactive
same,outcome,[7],inactive
same,outcome,[8],inactive
same,outcome,[9],inactive
same,outcome,[10],inactive
same,outcome,[15],inactive
same,outcome,[14],inactive
same,outcome,[16],inactive
CCCCOC(=O)c1ccccc1C(=O)OCc1ccccc1,outcome,[1],inactive
same,outcome,[11],inactive
same,outcome,[2],inactive
same,outcome,[3],inactive
same,outcome,[4],inactive
same,outcome,[5],inactive
same,outcome,[6],inactive
same,outcome,[7],inactive
same,outcome,[8],inactive
same,outcome,[9],inactive
same,outcome,[17],inactive
same,outcome,[14],inactive
same,outcome,[16],inactive
O=C(N[C@H](c1ccccc1)[C@@H]1CN2CCC1CC2)c1c(Cl)ccc(C(F)(F)F)c1Cl,outcome,[1],inactive
same,outcome,[11],inactive
same,outcome,[13],inactive
same,outcome,[2],inactive
same,AC50,[4],5.4 µM (active)
same,outcome,[5],inactive
same,outcome,[6],inactive
same,outcome,[7],inactive
same,outcome,[8],inactive
same,outcome,[9],inactive
same,outcome,[10],inactive
same,outcome,[15],inactive
same,outcome,[12],inactive
OCCOCCO,outcome,[1],inactive
same,outcome,[11],inactive
same,outcome,[2],inactive
same,outcome,[4],inactive
same,outcome,[5],inactive
same,outcome,[6],inactive
same,outcome,[7],inactive
same,outcome,[8],inactive
same,outcome,[9],inactive
same,outcome,[10],inactive
same,outcome,[17],inactive
same,outcome,[12],inactive
same,outcome,[14],inactive
Cc1ccc(N)cc1,outcome,[1],inactive
same,outcome,[13],inactive
same,outcome,[2],inactive
same,outcome,[4],inactive
same,outcome,[5],inactive
same,outcome,[6],inactive
same,outcome,[7],inactive
same,outcome,[8],inactive
same,outcome,[9],inactive
same,outcome,[17],inactive
same,outcome,[12],inactive
same,outcome,[14],inactive
CCC(C)c1ccc(O)cc1 (configuration not stated),outcome,[1],inactive
same,outcome,[2],inactive
same,outcome,[3],inactive
same,AC50,[4],163 µM (active)
same,outcome,[5],inactive
same,outcome,[6],inactive
same,outcome,[7],inactive
same,outcome,[8],inactive
same,outcome,[9],inactive
same,outcome,[17],inactive
same,outcome,[14],inactive
same,outcome,[16],inactive
Cc1cc(N=Nc2ccccc2C)ccc1N,AC50,[1],22.4 µM (active)
same,AC50,[11],26.4 µM (active)
same,outcome,[2],inactive
same,outcome,[3],inactive
same,outcome,[4],inactive
same,outcome,[5],inactive
same,AC50,[6],19 µM (active)
same,outcome,[7],inactive
same,outcome,[8],inactive
same,outcome,[9],inactive
same,AC50,[10],22.9 µM (active)
same,outcome,[17],inactive
same,outcome,[15],inactive
same,outcome,[18],inactive
same,outcome,[14],inactive

# — PubChem BioAssay (EPA / NIEHS)
